The nature of test [1]: Viability counterscreen for agonist of constitutive androstane receptor (CAR) against the NCATS DSHEA and TCM libraries (AID 1794838).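 Also: HepG2 cells with CYP2B6 reporter and hCAR plus 0.75 µM PK11195 antagonist; 0% is about no effect.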 Put shortly: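 In agonist mode, PK11195 is added at 0.75 uM final to HepG2-CYP2B6-hCAR cells dosed with test substances. Cultures incubate 24 h at 37C before a protease-based fluorogenic viability readout.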
Test [2] in a line: HepG2 viability counterscreen (readout 2: ATP content) against the NCATS DSHEA and TCM libraries (AID 1794840).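 Also: HepG2 cells exposed to substances for about 24 h; 0% is about no effect.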 Put shortly: (§1)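 Cytotoxicity was assessed in HepG2 cells plated at 1,000 cells/well and exposed for about 24 hours to a concentration series. Protease activity and ATP content were measured sequentially in each well.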
A general note: A counterscreen serves to expose hits that act by an unwanted route or on another target.

Test [3] is described as follows: HepG2 viability counterscreen (readout 1: protease activity) against the NCATS DSHEA and TCM libraries (AID 1794841).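 Also: cells exposed to compounds for about 24 h before the protease read; 0% is about no effect.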 An outline of the steps: as §1
For test [4], the target named is Cytochrome P450 3A4 (Homo sapiens) (UniProt P08684). As to the kind of experiment: qHTS for inhibitors of CYP3A4 against the NCATS DSHEA and TCM libraries (AID 1919971).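 Also: % is scaled to controls: 0 for no effect and ±100 for the full control effect; inhibition lowers luminescence from luciferin made by CYP3A4.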 Put shortly: (§2)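 Luminescent P450-Glo format: compounds preincubated 15 min with enzyme and luciferin substrate, reaction run 30-45 min after NADPH regeneration solution. Intraplate controls: ketoconazole for CYP3A4 and CYP2C19, sulfaphenazole for CYP2C9.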

In test [5] the target is Cytochrome P450 2D6 (Homo sapiens) (UniProt P10635). As to the kind of experiment: qHTS for inhibitors of CYP2D6 against the NCATS DSHEA and TCM libraries (AID 1919972). Also: % is scaled to controls: 0 for no effect and ±100 for the full control effect. An outline of the steps:
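Luminescent P450-Glo read-out of CYP2D6 turnover of a luciferin substrate after NADPH-driven reaction of 30-45 min at room temperature. Compounds were first preincubated 15 min with enzyme at titrated concentrations; quinidine was the intraplate control.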
A general note: qHTS replaces the single test concentration by a dilution series.

Test [6] has as its target Cytochrome P450 2C9 (Homo sapiens) (UniProt P11712). As to the kind of experiment: qHTS for inhibitors of CYP2C9 against the NCATS DSHEA and TCM libraries (AID 1919973). Also: potency is read from the fitted curve at half-maximal effect. Put shortly: as §2
For test [7], the target named is Cytochrome P450 2C19 (Homo sapiens) (UniProt P33261). As to the kind of experiment: qHTS for inhibitors of CYP2C19 against the NCATS DSHEA and TCM libraries (AID 1919974).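 Also: luminescence from luciferin released by CYP2C19 oxidation of a pro-luciferin substrate.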 Also: potency is read from the fitted curve at half-maximal effect. Put shortly: as §2
Test [8] is described as follows: KB-3-1 P-gp reporter qHTS against the NCATS DSHEA and TCM libraries (AID 1919975). Also: 0% is about no effect. Put shortly: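 72 h exposure of KB-3-1 cells (DMEM, 10% FBS) to DSHEA/TCM samples, concentration-response; cell viability measured as CellTiter-Glo luminescence after 30 min at room temperature.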
The target of test [9] is Cytochrome P450 1A2 (Homo sapiens) (UniProt P05177). As to the kind of experiment: qHTS for inhibitors of CYPIA2 against the NCATS DSHEA and TCM libraries (AID 1919976).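 Also: light from luciferin formed by CYP1A2 from a pro-luciferin substrate; series mostly up to about 37 µM; % is scaled to controls: 0 for no effect and ±100 for the full control effect.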 Put shortly: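 Human CYP1A2 with pro-luciferin substrate (typically 100 mM KPO4), 15 min preincubation with compound, then 1x NADPH regeneration for 30-45 min at room temperature in the dark. Luciferin quantified by luciferase luminescence; furafylline intraplate control.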

Test [10] in a line: qHTS Counterscreen for compound interference against the NCATS DSHEA and TCM libraries (AID 1919978). Also: % of control where 0% means no effect. Conditions: firefly luciferase detection reagent interference, luminescence. Put shortly:
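Read-out is luminescence after 30 min at RT with luciferin detection reagent. Before that, compounds (19.5 nM to 39.8 uM final) sat 15 min at RT with 1 uM D-luciferin or 100 mM potassium phosphate buffer. PTC124 served as intraplate control.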

Test [11] can be described thus: Dual reporter qHTS for agonist of Pregnane X Receptor (hPXR) against the NCATS DSHEA and TCM libraries: Fluorescence readout (AID 1920058). Also: 0% is about no effect. Put shortly: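 hPXR-Luc HepG2 cells, 2000/well in charcoal-stripped serum, attached 5 h, dosed for ~24 h at 37 °C. Fluorescence read is CellTiter-Fluor viability (Ex/Em 405/540 nm); rifampicin positive, tetraoctyl ammonium bromide (92 µM) cytotoxicity controls.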

Test [12] deals with Nuclear receptor subfamily 1 group I member 2 (Homo sapiens) (UniProt O75469). As to the kind of experiment: Dual reporter qHTS for agonist of Pregnane X Receptor (hPXR) against the NCATS DSHEA and TCM libraries: Luminescence readout (AID 1920059). Also: potency is read from the fitted curve at half-maximal effect. Put shortly: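 Luminescent PXR reporter read (ONE-Glo) after a CellTiter-Fluor viability read, following 24 h, 37C treatment of HepG2 cells stably carrying hPXR-Luc.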

The target is the same in test [13]. As to the kind of experiment: Dual reporter qHTS for antagonist of Pregnane X Receptor (hPXR) against the NCATS DSHEA and TCM libraries: Luminescence Readout (AID 1920060).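 Also: HepG2 cells carrying hPXR luciferase reporter stimulated with rifampicin at 2 µM; 0% is about no effect.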 An outline of the steps:
(§3)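 hPXR-Luc HepG2 cells exposed 24 h at 37 C to compounds with 2 uM rifampicin in antagonist mode; luciferase luminescence measured by ONE-Glo, with CellTiter-Fluor viability read beforehand.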

Test [14] in a line: Dual reporter qHTS for antagonist of Pregnane X Receptor (hPXR) against the NCATS DSHEA and TCM libraries: Fluorescence Readout (AID 1920061). Also: 0% is about no effect. An outline of the steps: as §3
Test [15] is described as follows: Viability counterscreen for antagonist of constitutive androstane receptor (CAR) against the NCATS DSHEA and TCM libraries (AID 1794837).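 Also: compound exposure lasted 24 h before viability reading; 0% is about no effect.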 Put shortly: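 Fluorescence from CellTiter-Fluor reports live-cell protease activity in HepG2-CYP2B6-hCAR cells treated for 24 h with substances alongside 48 uM CITCO.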
A short description of test [16]: Stat Signaling Pathway (AID 446; active = well fitted curve in either direction with a large enough effect, not every such curve was filed as active;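 also: ME-180 cervical cancer cells given 40 pM IL-6 alongside compound; SIE-controlled beta-lactamase reporter measured as 460/530 nm FRET emission ratio; % is scaled to controls: 0 for no effect and ±100 for the full control effect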). Put shortly:
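ME-180 cells carrying a SIE-driven beta-lactamase reporter are stimulated with 40 pM IL-6 for 5 h at 37C in the presence of compound. The 460/530 nm FRET substrate ratio is read after 2.5 h at RT. Data are normalised to 300 pM IL-6 and to 125 nM JAK inhibitor controls.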

Test [17] deals with Glucocorticoid receptor (Homo sapiens) (UniProt P04150). As to the kind of experiment: GR-GFP Redistribution (AID 450;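 active = compounds whose dose series gives a full or clear partial fitted curve of increased nuclear translocation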; also: potency is read from the fitted curve at half-maximal effect). Conditions: U2OS GR-GFP nuclear translocation, laser cytometry, 2 h.
Test [18] shares this target. As to the kind of experiment: GR-EFC Redistribution (AID 451; calls by dose curve; also: potency is read from the fitted curve at half-maximal effect). The settings on record: CHO-K1 GR-EFC translocation, beta-gal luminescence, 2 h. Put shortly:
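Translocation of GR-ED fusion to nuclear EA restores b-gal, read by luminescence after 1 h room-temperature detection. Engineered CHO-K1 biosensor cells, 1,000/well, exposed 2 h at 37 C to titrations up to 46 uM final.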

Test [19] deals with Mitogen-activated protein kinase 10 (Mus musculus) (UniProt Q61831). As to the kind of experiment: JNK3 AlphaScreen Assay (AID 530; active = well fitted curve in either direction with a large enough effect, not every such curve was filed as active;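 also: kinase came from lysate of stimulated human HepG2 cells; signal reports phosphorylation of biotinylated GST-cJun 1-79 at Ser73 with 10 µM ATP; series mostly up to about 57 µM; % is scaled to controls: 0 for no effect and ±100 for the full control effect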). Put shortly: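 Compound titrations were preincubated 15 minutes at room temperature with substrate, antibody and pre-activated JNK3-containing HepG2 lysate. Reactions were started with 10 uM ATP and stopped with EDTA-containing bead buffer for AlphaScreen detection.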
(Bead proximity is the source of the signal in Alpha formats.)

In test [20] the target is Ubiquitin carboxyl-terminal hydrolase 1 (Homo sapiens) (UniProt O94782). As to the kind of experiment: Inhibitors of USP1/UAF1: Pilot qHTS (AID 504865).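 Also: rhodamine fluorescence freed from ubiquitin-rhodamine substrate followed over time; top concentration of the series differs between compounds; % is scaled to controls: 0 for no effect and ±100 for the full control effect; nearly all actives have a fitted effect of over 35% in size.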 An outline of the steps: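 Kinetic fluorescence assay: 1nM USP1/UAF1, 15 min compound preincubation, then 150nM Ub-Rho; 480/540 nm.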

Unmarked numbers belong to inactive results. Inconclusive results are not listed. The source made the active and inactive calls. Unless noted, calls follow the shape of the dose curve; as a rule, active = well fitted curve in the direction sought with a large enough effect; inconclusive = small, poorly fitted or top-dose-only effect, or another doubt; inactive = no such curve, though single readings can be large; an effect the other way counts as inactive or inconclusive.

From PubChem BioAssay (NCATS) come the findings set out here.

Chain of Glucocorticoid receptor (Homo sapiens) (P04150 whole entry, looked up): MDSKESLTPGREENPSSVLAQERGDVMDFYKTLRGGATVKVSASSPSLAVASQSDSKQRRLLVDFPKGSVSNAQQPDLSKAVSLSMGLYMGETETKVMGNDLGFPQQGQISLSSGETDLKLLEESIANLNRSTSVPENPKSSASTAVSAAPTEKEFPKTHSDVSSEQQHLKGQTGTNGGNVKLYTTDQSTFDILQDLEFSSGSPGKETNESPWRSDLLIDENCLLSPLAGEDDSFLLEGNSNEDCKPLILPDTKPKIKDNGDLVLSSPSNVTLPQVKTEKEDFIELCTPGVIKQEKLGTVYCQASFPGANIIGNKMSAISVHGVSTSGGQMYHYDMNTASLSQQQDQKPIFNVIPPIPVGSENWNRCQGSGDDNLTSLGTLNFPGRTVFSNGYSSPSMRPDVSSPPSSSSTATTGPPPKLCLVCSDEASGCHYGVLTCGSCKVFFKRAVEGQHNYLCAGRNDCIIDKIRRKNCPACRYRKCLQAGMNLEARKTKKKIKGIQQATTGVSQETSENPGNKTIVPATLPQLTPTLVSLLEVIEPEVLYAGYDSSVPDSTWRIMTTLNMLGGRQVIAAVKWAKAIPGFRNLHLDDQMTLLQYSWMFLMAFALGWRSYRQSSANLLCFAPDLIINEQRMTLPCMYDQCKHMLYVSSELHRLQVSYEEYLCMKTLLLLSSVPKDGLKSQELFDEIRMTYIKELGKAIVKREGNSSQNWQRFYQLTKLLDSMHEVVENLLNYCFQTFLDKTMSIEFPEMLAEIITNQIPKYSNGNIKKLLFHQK
Chain of Cytochrome P450 2C9 (Homo sapiens) (P11712 whole entry, looked up): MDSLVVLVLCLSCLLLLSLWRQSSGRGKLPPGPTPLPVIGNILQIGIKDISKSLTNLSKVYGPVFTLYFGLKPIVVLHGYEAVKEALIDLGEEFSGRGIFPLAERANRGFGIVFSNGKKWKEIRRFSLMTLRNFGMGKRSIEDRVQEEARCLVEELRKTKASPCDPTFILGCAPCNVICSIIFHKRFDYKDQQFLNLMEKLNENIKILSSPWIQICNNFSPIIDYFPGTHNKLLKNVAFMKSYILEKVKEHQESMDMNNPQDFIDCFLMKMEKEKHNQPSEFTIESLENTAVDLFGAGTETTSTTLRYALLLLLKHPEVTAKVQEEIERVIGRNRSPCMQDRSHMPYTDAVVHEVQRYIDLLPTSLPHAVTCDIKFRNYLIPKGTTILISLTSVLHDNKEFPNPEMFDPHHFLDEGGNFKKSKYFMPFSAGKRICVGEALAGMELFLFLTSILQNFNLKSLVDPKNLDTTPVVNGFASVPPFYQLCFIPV
Chain of Cytochrome P450 2C19 (Homo sapiens) (P33261 whole entry, looked up): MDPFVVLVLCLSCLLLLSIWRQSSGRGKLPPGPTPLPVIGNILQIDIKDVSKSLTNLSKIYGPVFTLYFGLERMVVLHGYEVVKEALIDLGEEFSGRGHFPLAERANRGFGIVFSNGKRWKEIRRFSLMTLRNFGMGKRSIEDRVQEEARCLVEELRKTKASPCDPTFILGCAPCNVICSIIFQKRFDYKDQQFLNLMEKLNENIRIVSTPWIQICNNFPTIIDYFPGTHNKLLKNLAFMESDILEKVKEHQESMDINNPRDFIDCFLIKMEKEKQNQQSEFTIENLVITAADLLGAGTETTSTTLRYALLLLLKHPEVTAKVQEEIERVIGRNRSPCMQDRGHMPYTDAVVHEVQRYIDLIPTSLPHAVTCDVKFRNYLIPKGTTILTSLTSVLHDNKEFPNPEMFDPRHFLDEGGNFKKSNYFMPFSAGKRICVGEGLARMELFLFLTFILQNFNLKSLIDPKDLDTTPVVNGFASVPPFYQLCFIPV
Chain of Cytochrome P450 3A4 (Homo sapiens) (P08684 whole entry, looked up): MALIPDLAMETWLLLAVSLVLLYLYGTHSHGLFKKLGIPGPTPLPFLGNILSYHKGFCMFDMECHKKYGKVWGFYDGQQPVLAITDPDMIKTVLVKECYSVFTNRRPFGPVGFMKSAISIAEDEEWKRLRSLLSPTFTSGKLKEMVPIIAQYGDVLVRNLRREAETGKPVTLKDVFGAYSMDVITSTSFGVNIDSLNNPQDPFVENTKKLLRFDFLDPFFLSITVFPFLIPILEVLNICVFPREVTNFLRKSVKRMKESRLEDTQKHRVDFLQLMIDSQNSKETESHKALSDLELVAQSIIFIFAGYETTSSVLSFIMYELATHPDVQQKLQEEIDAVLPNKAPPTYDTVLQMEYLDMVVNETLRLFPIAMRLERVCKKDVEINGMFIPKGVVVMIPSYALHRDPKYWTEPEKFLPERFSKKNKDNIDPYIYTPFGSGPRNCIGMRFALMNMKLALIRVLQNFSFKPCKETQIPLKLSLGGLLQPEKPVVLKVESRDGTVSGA
Chain of Cytochrome P450 2D6 (Homo sapiens) (P10635 whole entry, looked up): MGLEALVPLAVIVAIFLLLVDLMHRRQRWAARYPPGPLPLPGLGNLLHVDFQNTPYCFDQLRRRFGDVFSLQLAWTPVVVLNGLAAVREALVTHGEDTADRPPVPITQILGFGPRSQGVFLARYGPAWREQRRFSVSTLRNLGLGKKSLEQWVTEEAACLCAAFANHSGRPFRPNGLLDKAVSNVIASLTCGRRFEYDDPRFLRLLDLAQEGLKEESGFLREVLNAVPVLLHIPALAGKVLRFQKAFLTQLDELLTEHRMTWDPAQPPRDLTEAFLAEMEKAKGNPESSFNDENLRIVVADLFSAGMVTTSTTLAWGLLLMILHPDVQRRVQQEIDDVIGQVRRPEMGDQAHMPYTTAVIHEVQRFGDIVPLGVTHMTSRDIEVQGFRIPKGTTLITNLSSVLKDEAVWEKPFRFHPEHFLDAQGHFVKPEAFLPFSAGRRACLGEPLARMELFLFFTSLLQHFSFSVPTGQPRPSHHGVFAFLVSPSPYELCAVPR
Chain of Ubiquitin carboxyl-terminal hydrolase 1 (Homo sapiens) (O94782 whole entry, looked up): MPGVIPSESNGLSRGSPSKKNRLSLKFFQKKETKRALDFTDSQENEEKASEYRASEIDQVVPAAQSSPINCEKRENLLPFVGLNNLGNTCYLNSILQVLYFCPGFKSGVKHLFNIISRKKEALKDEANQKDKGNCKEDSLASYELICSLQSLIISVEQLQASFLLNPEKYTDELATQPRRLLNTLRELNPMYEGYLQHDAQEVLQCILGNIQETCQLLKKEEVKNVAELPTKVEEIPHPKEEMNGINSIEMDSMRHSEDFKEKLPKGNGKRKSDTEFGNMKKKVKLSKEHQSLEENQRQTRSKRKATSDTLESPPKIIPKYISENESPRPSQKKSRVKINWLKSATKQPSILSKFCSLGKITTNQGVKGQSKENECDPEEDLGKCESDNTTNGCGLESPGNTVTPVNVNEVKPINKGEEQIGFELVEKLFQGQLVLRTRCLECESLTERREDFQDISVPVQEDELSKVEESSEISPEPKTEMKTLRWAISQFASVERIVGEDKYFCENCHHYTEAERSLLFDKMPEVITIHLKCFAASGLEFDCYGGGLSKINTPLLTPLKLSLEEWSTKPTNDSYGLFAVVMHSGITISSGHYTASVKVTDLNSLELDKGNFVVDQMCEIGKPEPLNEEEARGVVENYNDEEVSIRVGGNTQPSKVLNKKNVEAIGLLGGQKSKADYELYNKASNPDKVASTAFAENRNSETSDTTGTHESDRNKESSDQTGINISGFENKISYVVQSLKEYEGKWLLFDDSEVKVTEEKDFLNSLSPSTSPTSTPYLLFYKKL
Chain of Nuclear receptor subfamily 1 group I member 2 (Homo sapiens) (O75469 whole entry, looked up): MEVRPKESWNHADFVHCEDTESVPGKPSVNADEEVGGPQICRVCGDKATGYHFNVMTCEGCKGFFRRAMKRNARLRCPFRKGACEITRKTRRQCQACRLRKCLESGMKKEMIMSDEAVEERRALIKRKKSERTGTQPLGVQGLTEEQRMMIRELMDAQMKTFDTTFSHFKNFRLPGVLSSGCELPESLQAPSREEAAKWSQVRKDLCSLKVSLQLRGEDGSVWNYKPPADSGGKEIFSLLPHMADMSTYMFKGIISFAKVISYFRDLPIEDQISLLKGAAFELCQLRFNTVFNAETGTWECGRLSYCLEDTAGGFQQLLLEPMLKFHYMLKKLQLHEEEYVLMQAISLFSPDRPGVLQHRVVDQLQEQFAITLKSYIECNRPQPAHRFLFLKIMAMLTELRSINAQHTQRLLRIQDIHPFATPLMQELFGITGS
Chain of Cytochrome P450 1A2 (Homo sapiens) (P05177 whole entry, looked up): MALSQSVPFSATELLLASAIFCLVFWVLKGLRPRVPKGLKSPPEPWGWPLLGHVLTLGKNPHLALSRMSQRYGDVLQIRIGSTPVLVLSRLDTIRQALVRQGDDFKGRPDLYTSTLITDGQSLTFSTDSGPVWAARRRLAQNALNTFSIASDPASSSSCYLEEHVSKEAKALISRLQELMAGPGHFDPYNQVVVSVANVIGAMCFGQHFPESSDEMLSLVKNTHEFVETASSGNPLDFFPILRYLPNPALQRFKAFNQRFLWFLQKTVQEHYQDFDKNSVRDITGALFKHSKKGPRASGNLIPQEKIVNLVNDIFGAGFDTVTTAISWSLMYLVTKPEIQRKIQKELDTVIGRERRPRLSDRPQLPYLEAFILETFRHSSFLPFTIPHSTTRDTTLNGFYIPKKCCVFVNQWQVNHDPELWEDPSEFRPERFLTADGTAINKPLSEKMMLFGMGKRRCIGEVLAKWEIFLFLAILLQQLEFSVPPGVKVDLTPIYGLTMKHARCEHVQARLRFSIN

Take `Cc1ccc(O)c(O)c1`: the compound was called inactive in [1], in test [2], in test [3], in test [8], in test [11] and in test [13]. In addition, the Potency result in test [4], in [5], in [6], in [7] and in test [9] was “inactive” each time. Moreover, the max response in test [10] was -0.684%. For the same compound, in test [12], the Potency was 50.1 µM (active).

Regarding `C=CCc1ccc(OC)c(OC)c1`, the compound was classed as inactive in [2], in test [3], in test [8], in [11], in test [13] and in test [14]. Besides, the Potency result in test [4], in [5], in test [6] and in test [7] was “inactive” throughout. Moreover, the max response in test [10] is -1.2%.

As for `C=C1C[C@@]23CC[C@H]4[C@@](C)(CCC[C@@]4(C)C(=O)O[C@@H]4O[C@H](CO)[C@@H](O)[C@H](O)[C@H]4O[C@@H]4O[C@H](CO)[C@@H](O)[C@H](O)[C@H]4O)[C@@H]2CC[C@]1(O[C@@H]1O[C@H](CO)[C@@H](O)[C@H](O)[C@H]1O[C@@H]1O[C@H](CO)[C@@H](O)[C@H](O)[C@H]1O)C3`, the outcome in test [15], in test [1], in test [2], in [8], in test [11] and in test [13] was inactive. Also, in test [14], the outcome was inactive. In addition, the Potency entry in test [4], in test [5], in [6], in [7] and in test [9] was “inactive” each time. In test [10], the max response was 4.27%.

With `C=C1CC[C@H]2C[C@@H]1C2(C)C`, the outcome in test [2], in [3], in test [8], in test [11], in test [13] and in [14] was inactive. Further, the Potency result in test [4], in test [5], in [6], in test [7], in test [9] and in [12] was “inactive” in each case. In addition, in test [10], the max response is 0.51%.

Turning to `CN(C)Cc1ccccc1-c1ccc2ncnc(N(C)C)c2c1`, in test [16], the outcome was inactive. Besides, the Potency in test [17] and in test [18] was over 46 µM in each case. For the same compound, the Potency result in test [19] and in test [20] was “inactive” each time.

Turning to `CC(=O)O[C@@H]1CC[C@@]2(C)[C@@H](CC[C@]3(C)[C@@H]2C(=O)C=C2[C@@H]4[C@@H](C)[C@H](C)CC[C@]4(C)CC[C@]23C)[C@@]1(C)C(=O)O`, the compound was classed as inactive in [1], in [2], in test [3], in [11] and in [14]. In addition, the Potency entry in test [5] and in [12] was “inactive” each time. In addition, the Potency in test [6] was 14.1 µM (active); in test [7] it was 3.55 µM (active). For the same compound, the max response in test [10] was -0.124%.

For the compound `O=c1cnc2cnc(N3CCOCC3)nc2n1Cc1cccs1`, in test [16], the compound was classed as inactive. For the same compound, the Potency was over 9.22 µM in [17] and over 46 µM in test [18]. In addition, in test [20], the Potency entry is “inactive”.

Turning to `COc1ccccc1CNc1nc(-c2cccc(NS(C)(=O)=O)c2)nc2ccccc12`, the call in [16] was inactive. Further, the Potency in [17] and in [18] was over 46 µM in each case. In addition, the Potency entry in test [19] and in [20] was “inactive” throughout.

On to `CNc1ncncc1-c1ccccc1CN(C)C`, for which, in test [16], the result was inactive. Besides, the Potency in [17] and in test [18] was over 46 µM throughout. For the same compound, the Potency result in test [19] and in test [20] was “inactive” in each case.
